Compound activity as filed in PubChem.
Sampled rows, rich in hits. Any-hit rate of the full collection: about 8.8%.
HPGD inh: qHTS Assay for Inhibitors of HPGD (15-Hydroxyprostaglandin Dehydrogenase) | hit rate 4.3% among 150,000 | purified HPGD, NADH fluorescence kinetic, PGE2 substrate | Potency, µM, inactives show top-dose activity change, negative = inhibition, actives largely listed as inhibitors | AID 894, 2007 | 15-hydroxyprostaglandin dehydrogenase [NAD(+)] (Homo sapiens), P15428; further: on the % scale 0 is the no-effect control and ±100 the full control effect
Target sequence (P15428 whole entry, looked up): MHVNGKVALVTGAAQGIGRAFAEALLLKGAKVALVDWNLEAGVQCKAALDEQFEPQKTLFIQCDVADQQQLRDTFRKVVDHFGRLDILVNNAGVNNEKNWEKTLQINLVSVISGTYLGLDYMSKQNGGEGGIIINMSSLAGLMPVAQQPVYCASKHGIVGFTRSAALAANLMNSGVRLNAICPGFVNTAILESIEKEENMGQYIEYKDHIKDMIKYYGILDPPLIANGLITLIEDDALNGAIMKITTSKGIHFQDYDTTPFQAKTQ
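20 nM HPGD preincubated 15 min at room temperature with compound in 50 mM Tris-HCl pH 8, 0.01% Tween 20. Started with 1 mM NAD+ and 30 uM prostaglandin E2; NADH fluorescence (360/450 nm) read 5 times over 30-s intervals, last minus first.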
HTT ATP protect: qHTS Multiplex Assay to Identify Dual Action Probes in a Cell Model of Huntington: Cytoprotection (ATP); AID 1471, 2008; Potency, µM (series often up to 56.4 µM), for inactives: cytoprotection (ATP increase), most hits filed as activators; PC12 HTT-Q103 induced, cytoprotection, ATP luminescence, 40 h; hit rate 0.14% among 230,000; active means well fitted curve in the direction sought with a large enough effect; inconclusive means small, poorly fitted or top-dose-only effect, or another doubt; inactive means no such curve, though single readings can be large; an effect the other way counts as inactive or inconclusive; further: % of control where 0% means no effect; nearly all actives have a fitted effect of over 45% in size
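Compounds added alongside 100 nM tebufenozide, which induces toxic Q103 huntingtin exon 1-GFP in stable PC12 cells; surviving cells quantified by luminescent ATP measurement. Medium: phenol red-free DMEM, 5% equine and 5% calf serum.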
ALDH1A1 block: qHTS Assay for Inhibitors of Aldehyde Dehydrogenase 1 (ALDH1A1). Aldehyde dehydrogenase 1A1 (Homo sapiens), P00352. Purified ALDH1A1, NADH fluorescence, propionaldehyde substrate. Potency, µM (doses to about 75.3 µM), inactives show at the highest dose activity, negative = inhibition, usual class: inhibitors. hit rate 7.3% among 220,000. AID 1030, 2008;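 further: plate controls were no enzyme wells and a reference inhibitor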
LMNA splice mod: qHTS Assay for Modulators of Lamin A Splicing; Potency, µM (titrated, usually from 46.1 µM), without a hit: at the top dose ratio change, negative = inhibition, most hits filed as inhibitors; hit rate 0.01% among 200,000; HeLa LMNA splicing GFP/RFP minigene ratio, 48 h; active means well fitted inhibition curve with a large enough effect in the signal ratio, with a control signal flat, not every such curve was filed as active; inconclusive means small, poorly fitted or top-dose-only effect, or effect the other way, or a change in a side signal; the % refers to the signal ratio; further: on the % scale 0 is the no-effect control and ±100 the full control effect
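Read-out is the ratio of GFP to DsRed2 object intensity, acquired by 488 nm laser-scanning cytometry on HeLa lamin A-EGFP minigene reporter cells. Compound incubation 48 hrs at 37 °C in Opti-MEM with 2% FBS; DMSO 0.5% final.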
HTT aggregate: qHTS Multiplex Assay to Identify Dual Action Probes in a Cell Model of Huntington: Aggregate Formation (GFP); PC12 HttQ103-GFP aggregates, Acumen cytometry, 40 h; Potency, µM (titrated, usually from 46.1 µM), inactives show at the top dose activity change, negative = inhibition, most hits filed as inhibitors; hit rate 1.1% among 220,000; AID 1688, 2009; active means well fitted curve in the direction sought with a large enough effect; inconclusive means small, poorly fitted or top-dose-only effect, or another doubt; inactive means no such curve, though single readings can be large; an effect the other way counts as inactive or inconclusive; further: on the % scale 0 is the no-effect control and ±100 the full control effect; nearly all actives have a fitted effect of over 60% in size
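Ecdysone-promoter PC12 model expressing HTT exon 1 Q103 fused to GFP, induced by tebufenozide at 100 nM final. Compounds titrated; aggregates sized 1–25 µm scored on a 488 nm laser cytometer.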
Numbers without * were called inactive; [ ] = dose if it differs, or a comment. Unless noted, the call rests on the fitted dose curve; in most records, active means well fitted inhibition curve with a large enough effect (not every such curve was filed as active); inconclusive means small, poorly fitted or top-dose-only effect, or another doubt; inactive means no such curve, though single readings can be large or run the other way. Potency means the concentration at half of the fitted maximal effect.

`COc1ccc(OCc2nn3c(Cn4cnc5ccccc54)nnc3s2)cc1` gave HPGD inh 14µM*, HTT ATP protect -31%, ALDH1A1 block 22µM*, LMNA splice mod inconclusive and HTT aggregate 25µM*.
`CCC1CN(C(=O)N2CCC(C(=O)N3CCN(c4ccccc4)CC3)CC2)c2ccccc2O1` (configuration not stated) gave LMNA splice mod -5%[46 µM].
`CSCCC=O` gave HPGD inh -4%, HTT ATP protect 0% and ALDH1A1 block -13%.
For O=C1C(=Cc2ccc(Br)o2)C(=O)c2ccccc21 the results were HPGD inh 32µM*, HTT ATP protect 24%[10 µM], ALDH1A1 block -4%, LMNA splice mod -14% and HTT aggregate -18%.
Screening COc1cc(OC)cc(C(=O)Nc2nnc(NC(=S)Nc3ccccc3)s2)c1 returned HPGD inh -20%, HTT ATP protect 29%[10 µM], ALDH1A1 block 22µM*, LMNA splice mod inconclusive and HTT aggregate 26%.
`CN(Cc1ccco1)c1nc(-c2cccnc2)nc2ccccc12` gave HTT ATP protect 4%, ALDH1A1 block 32µM* and LMNA splice mod inconclusive.
Screening CCOc1ccc(OCC)c(NC(=O)CSc2nc3c(c(=O)n(C)c(=O)n3C)n2C(C)C)c1 returned HTT ATP protect -31%, ALDH1A1 block 8.9µM*, LMNA splice mod inconclusive and HTT aggregate -5%.
`O=C(COc1ccccc1)NNC(=S)NC(=O)c1ccc(Cl)cc1Cl` gave HPGD inh 35µM*, HTT ATP protect -5%[10 µM], ALDH1A1 block 7.9µM*, LMNA splice mod inconclusive and HTT aggregate -6%.
CCOC(=O)c1c(NC(=O)CSc2nnnn2-c2ccccc2)sc2c1CCC(C)C2 (configuration not stated) was read as HPGD inh -15%, HTT ATP protect -1%, ALDH1A1 block -8%, LMNA splice mod 12% and HTT aggregate inconclusive.
`Cc1cccc([N+](=O)[O-])c1C` gave HPGD inh -2%, HTT ATP protect -1% and ALDH1A1 block -5%.
Screening c1ccc(CNc2ncnc3c2cnn3Cc2ccccc2)cc1 returned HPGD inh inconclusive, HTT ATP protect -33%[10 µM], ALDH1A1 block inconclusive, LMNA splice mod inconclusive and HTT aggregate 22µM*.
For CC(C)Cn1c(N)c(C(=O)COC(=O)c2c(F)cccc2F)c(=O)n(C)c1=O the results were HTT ATP protect -3%[10 µM], ALDH1A1 block 11µM*, LMNA splice mod inconclusive and HTT aggregate 16%.
O=C1[C@H]2[C@H]3[C@H](O)[C@H](O)C/C(=N/OC[C@@H](O)COCc4ccco4)[C@H]3CC[C@@H]2C(=O)N1Cc1ccc2c(c1)OCO2 was read as HTT ATP protect 3%[10 µM] and ALDH1A1 block 2%[13.5 µM].
O=C1c2ccccc2C(=O)N1c1ccc(Cc2ccncc2)cc1 was read as HTT ATP protect 9%[10 µM] and HTT aggregate 12%[9.22 µM].
`COc1ccc(-n2ncc(C(=O)NCCCN3CCCCC3)c2C2CCN(C(=O)OC(C)(C)C)CC2)cc1` gave LMNA splice mod -8%[46 µM].
`COc1ccc(Cl)cc1NC(=O)c1cc(S(=O)(=O)N2CCC(C)CC2)cn1C` gave LMNA splice mod 6%[46 µM].
Screening CCOc1ccc(-c2nn(-c3ccccc3)cc2/C=C2\SC(N)=NC2=O)cc1C returned HPGD inh 16µM*, HTT ATP protect -21%, ALDH1A1 block 3%, LMNA splice mod 3% and HTT aggregate 2%.
Screening CCOC(=O)c1c(NC(=S)Nc2ccccc2)sc2c1CC(C)(C)SC2 returned HPGD inh inconclusive, HTT ATP protect 5%[10 µM], ALDH1A1 block 2.5µM*, LMNA splice mod -18% and HTT aggregate 0%.
O=C(OC1Cc2c(O)cc(O)cc2OC1c1cc(O)c(O)c(O)c1-c1c(C2Oc3cc(O)cc(O)c3CC2OC(=O)c2cc(O)c(O)c(O)c2)cc(O)c(O)c1O)c1cc(O)c(O)c(O)c1 (configuration not stated) was read as HPGD inh 22µM*, ALDH1A1 block -1% and LMNA splice mod -5%.
`O=c1c2ccccc2[nH]c(=S)n1CCN1CCCC1` gave HTT ATP protect -8%, ALDH1A1 block inconclusive, LMNA splice mod 21%[46 µM] and HTT aggregate 3%.
COc1cc(/C=C/C(=O)O)cc(S(=O)(=O)NCCCC(=O)O)c1OC was read as HTT ATP protect 19%, ALDH1A1 block inconclusive and HTT aggregate 20%[9.22 µM].
Screening C[C@H](NC(=O)c1nc[nH]c1C(=O)N[C@H](C)c1ccccc1)C(=O)OC(C)(C)C returned HTT ATP protect 10%[10 µM], ALDH1A1 block 6% and HTT aggregate 0%[9.22 µM].
Screening COc1ccc(NC(=S)N(CCc2c(C)[nH]c3ccc(C)cc23)Cc2ccco2)cc1 returned HPGD inh -18%, ALDH1A1 block inconclusive, LMNA splice mod inconclusive and HTT aggregate -25%.
`O=C(NCc1cccnc1)c1ccc(COc2ccc3c(c2)CCC3)o1` gave HPGD inh inconclusive, HTT ATP protect 6%[10 µM], ALDH1A1 block inconclusive, LMNA splice mod inconclusive and HTT aggregate 8.9µM*.
For Cc1cc(C)cc(-n2ccnc2SCC(=O)Nc2nc3ccc(C)cc3s2)c1 the results were LMNA splice mod 12%[46 µM].
For CC(C)OCCCNC(=S)Nc1ccc2nc3n(c(=O)c2c1)CCCCC3 the results were HTT ATP protect -27%, ALDH1A1 block -4%, LMNA splice mod 1%[9.22 µM] and HTT aggregate 6%.
`CC(NC(=O)/C(C#N)=C/c1cn[nH]c1-c1ccccc1)c1ccccc1` (configuration not stated) gave HPGD inh 14µM*, HTT ATP protect -43%, ALDH1A1 block 7.9µM*, LMNA splice mod -5% and HTT aggregate inconclusive.
Screening Cc1ccc(S(=O)(=O)N2CCCOC2CNC(=O)C(=O)NCc2cccs2)cc1 (configuration not stated) returned HPGD inh -7%, HTT ATP protect 5%[10 µM], ALDH1A1 block 11µM*, LMNA splice mod 0% and HTT aggregate 4%.
`CCOc1ccc(-c2nnc(N3CCCCC3)c3ccccc23)cc1` gave HPGD inh -29%, HTT ATP protect -38%, ALDH1A1 block inconclusive, LMNA splice mod 6%[0.0737 µM] and HTT aggregate 11µM*.
`O=C(CCNc1ccc(Cc2ccncc2)cc1)c1ccc([N+](=O)[O-])cc1` gave HTT ATP protect -27%[1.9 µM], ALDH1A1 block 0.11µM*, LMNA splice mod inconclusive and HTT aggregate 1%[9.22 µM].
Screening CN1CCN(C(=O)c2cc3nc(-c4ccc(F)cc4)cc(C(F)(F)F)n3n2)CC1 returned HPGD inh 11µM*, HTT ATP protect 7%, ALDH1A1 block -6%, LMNA splice mod -4% and HTT aggregate -20%.
